The record followed here is PubChem BioAssay (NCATS).

Each structure is given as a SMILES string. Records with an inconclusive call do not appear. Unmarked numbers belong to inactive results. The source made the active and inactive calls. The call rests on the fitted dose curve; in most records, active means well fitted curve in the direction sought with a large enough effect; inconclusive means small, poorly fitted or top-dose-only effect, or another doubt; inactive means no such curve, though single readings can be large; an effect the other way counts as inactive or inconclusive.

Test [1] has as its target Metallo-beta-lactamase type 2 (Klebsiella pneumoniae) (UniProt C7C422). As to the kind of experiment: qHTS to identify inhibitors of the New Delhi Metallo-beta-lactamase (NDM): assay validation screen against the NCATS LOPAC Collection (AID 1794843).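 Further: nitrocefin turnover by NDM-1 measured as 485 nm absorbance at plateau; on the % scale 0 is the no-effect control and ±100 the full control effect.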 The procedure, abridged: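 NDM-1 at 2 nM final in 50 mM HEPES pH 7.0, 1 uM ZnSO4, 0.01% Tween20, preincubated with LOPAC compounds pinned in DMSO; 50 uM nitrocefin (stock) added. Hydrolysis read as absorbance at 485 nm in the plateau phase.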

Test [2] addresses Glutathione peroxidase 1 (Homo sapiens) (UniProt P07203). Briefly: Primary qHTS Assay for Inhibitors of Recombinant Selenoprotein Glutathione Peroxidase 1 (GPX1) (AID 1845191). Further: nearly all actives have a fitted effect of over 65% in size. On activity, negative = inhibition: on the % scale 0 is the no-effect control and ±100 the full control effect. The procedure, abridged:
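GPX1 10 nM, GR 100 nM, GSH 1 mM, NADPH 0.5 mM, CHP 0.5 mM (final). 30-min cpd preincubation, RT. Ex340/Em450 read t=0, t=15 min.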
A general note: qHTS replaces the single test concentration by a dilution series.

For test [3], the target named is Phospholipid hydroperoxide glutathione peroxidase GPX4 (Homo sapiens) (UniProt P36969). Briefly: Primary qHTS Assay for Inhibitors of Recombinant Selenoprotein Glutathione Peroxidase 4 (GPX4) (AID 1845192). Further: nearly all actives have a fitted effect of over 65% in size. The conditions noted are these: outcome: dose series up to 50 µM unless noted. In a few lines:
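qHTS, GR-coupled: GPX4 200 nM + cpd 30 min RT → GSH 1 mM, NADPH 0.5 mM, GR 100 nM → CHP 0.5 mM start; fluor 340/450 at t0 and t15 min; no-enzyme wells as control.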

A short description of test [4]: qHTS profiling for inhibitors of Plasmodium falciparum proliferation (AID 504749). Further: nearly all actives have a fitted effect of over 60% in size. Further: potency means the concentration at half of the fitted maximal effect.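 On activity, negative = inhibition: 0% = DMSO vehicle and full inhibition = artemisinin control.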 The conditions noted are these: P. falciparum in erythrocytes, SYBR Green DNA, 72 h. The procedure, abridged: (§1)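 Quantitative HTS: compounds pinned into medium, infected erythrocytes added (0.3% parasitemia, 2.5% hematocrit), 72 h culture at 37 C under 5% CO2. Saponin/Triton lysis with SYBR Green I, overnight RT, then fluorescence read.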

The test system of the next test is 3D7. Described as above. The conditions noted are these: P. falciparum in erythrocytes, SYBR Green DNA, 72 h; series mostly up to 28.7 µM. The procedure, abridged: as §1
A further test has as its system 7G8. Described as above. The settings on record: P. falciparum in erythrocytes, SYBR Green DNA, 72 h; series mostly up to 28.7 µM. In a few lines:
as §1

For another test, the system named is AA1029. The test is described as above. The settings on record: P. falciparum in erythrocytes, SYBR Green DNA, 72 h; series mostly up to 28.7 µM. The procedure, abridged:
as §1

The subject of the next test is AS120. The description is as above. The settings on record: P. falciparum in erythrocytes, SYBR Green DNA, 72 h; series mostly up to 28.7 µM. The procedure, abridged: as §1
A further test deals with ATS189. The description is as above. The conditions noted are these: P. falciparum in erythrocytes, SYBR Green DNA, 72 h; series mostly up to 28.7 µM. The procedure, abridged: as §1
Another test concerns ATS95. Described as above. The conditions noted are these: P. falciparum in erythrocytes, SYBR Green DNA, 72 h; series mostly up to 28.7 µM. In a few lines:
as §1

[5] abbreviates: at 28.7 µM (top of the series), parasite line A.
[6] abbreviates: at 28.7 µM (top of the series), parasite line B.

Chain of Phospholipid hydroperoxide glutathione peroxidase GPX4 (Homo sapiens) (P36969 whole entry, looked up): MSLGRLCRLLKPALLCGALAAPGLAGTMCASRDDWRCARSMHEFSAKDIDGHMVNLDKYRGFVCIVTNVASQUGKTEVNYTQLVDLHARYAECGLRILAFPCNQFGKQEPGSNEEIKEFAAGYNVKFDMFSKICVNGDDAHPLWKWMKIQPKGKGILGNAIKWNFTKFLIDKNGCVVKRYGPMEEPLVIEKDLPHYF
Chain of Metallo-beta-lactamase type 2 (Klebsiella pneumoniae) (C7C422 whole entry, looked up): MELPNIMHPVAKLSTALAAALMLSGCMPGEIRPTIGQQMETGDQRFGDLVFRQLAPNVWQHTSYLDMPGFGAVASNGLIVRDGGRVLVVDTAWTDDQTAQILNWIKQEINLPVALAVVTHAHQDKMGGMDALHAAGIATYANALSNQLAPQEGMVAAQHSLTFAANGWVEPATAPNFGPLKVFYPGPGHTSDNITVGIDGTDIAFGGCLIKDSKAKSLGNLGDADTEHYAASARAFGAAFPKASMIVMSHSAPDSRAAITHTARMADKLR
Chain of Glutathione peroxidase 1 (Homo sapiens) (P07203 whole entry, looked up): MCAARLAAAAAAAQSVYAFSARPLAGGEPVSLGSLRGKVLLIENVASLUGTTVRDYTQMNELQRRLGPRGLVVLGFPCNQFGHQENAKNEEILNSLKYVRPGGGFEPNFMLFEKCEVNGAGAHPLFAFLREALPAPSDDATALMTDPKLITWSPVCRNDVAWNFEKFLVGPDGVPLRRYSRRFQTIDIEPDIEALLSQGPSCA

`CCCCNC(=O)NS(=O)(=O)c1ccc(C)cc1`: the Potency entry (in test [1]; in test [2]; with 3D7; in the test on 7G8; in the test with AA1029; in the test with AS120) was “inactive” in each case. Moreover, the Potency result in the test with ATS189 and in the test on ATS95 was “inactive” in each case. Besides, the outcome in test [3] was inactive. The results for the activity, negative = inhibition in [4] (setting [5]) and in test [4] (setting [6]) were 1.62% and 0.192%, respectively.
On to `NS(=O)(=O)c1cc2c(cc1Cl)NC(C1CC3C=CC1C3)NS2(=O)=O` (stereo unspecified), for which the Potency result (in test [1]; in test [2]; in the test on 3D7; in the test with 7G8; in the test on AA1029; in the test on AS120) was “inactive” throughout. Further, the Potency entry in the test with ATS189 and in the test on ATS95 was “inactive” throughout. The outcome in test [3] was inactive. Also, the activity, negative = inhibition was 2.38% in test [4] (setting [5]) and -3.16% in test [4] (setting [6]).
On to `COc1cc2c(cc1OC)-c1cc(=Nc3c(C)cc(C)cc3C)n(C)c(=O)n1CC2`, for which the Potency result in test [1] and in [2] was “inactive” each time. In test [3], the outcome was inactive. The Potency is 2.82 µM (active) in test [4] (parasite line A); 2.51 µM (active) in [4] (parasite line B); 2.51 µM (active) in the test with 3D7; 0.891 µM (active) in the test on 7G8; 2.82 µM (active) in the test with AA1029; 3.55 µM (active) in the test on AS120. The figures for the Potency in the test with ATS189 and in the test with ATS95 were 7.94 µM (active) and 3.55 µM (active), respectively.
On to `CCN(Cc1ccncc1)C(=O)C(CO)c1ccccc1` (stereo unspecified), for which the Potency entry (in test [1]; in test [2]; in the test on 3D7; in the test with 7G8; in the test with AA1029; in the test on AS120) was “inactive” in each case. In addition, the Potency entry with ATS189 and in the test with ATS95 was “inactive” throughout. For the same compound, in [3], the outcome was inactive. In addition, the results for the activity, negative = inhibition in test [4] (setting [5]) and in test [4] (setting [6]) were 3.05% and -7.78%, respectively.
Regarding `CCN1CCc2nc(N)oc2CC1`, the Potency result (in [1]; in test [2]; in the test on 3D7; in the test with 7G8; with AA1029; with AS120) was “inactive” each time. In addition, the Potency result with ATS189 and in the test on ATS95 was “inactive” in each case. The result in [3] was inactive. In addition, the activity, negative = inhibition in test [4] (setting [5]) is 1.51%; in [4] (setting [6]), 1.64%.
`CCNC(=O)N1CCN(CCCC(c2ccc(F)cc2)c2ccc(F)cc2)CC1`: the Potency entry in [1] and in [2] was “inactive” in each case. In [3], the result was inactive. Besides, the Potency in test [4] (parasite line A) was 1.12 µM (active); in test [4] (parasite line B) it was 1.26 µM (active); in the test on 3D7, 7.08 µM (active); in the test with 7G8, 2 µM (active); in the test on AA1029 it was 2.24 µM (active); in the test on AS120, 2.24 µM (active). Further, the Potency in the test with ATS189 is 1.12 µM (active); in the test with ATS95 it was 2.24 µM (active).
Regarding `NC(=Nc1ccccc1)Nc1ccccc1`, the Potency entry (in [2]; in the test on 3D7; with AA1029; in the test with AS120; with ATS189; with ATS95) was “inactive” each time. For the same compound, in [3], the outcome was inactive. The activity, negative = inhibition is -14.1% in test [4] (setting [5]) and -13.7% in test [4] (setting [6]).
Take `CCn1cc(C(=O)O)c(=O)c2cc3c(cc21)OCO3`: the Potency entry (in test [1]; in [2]; with 3D7; in the test on AA1029; with AS120; in the test with ATS189) was “inactive” in each case. Besides, the Potency entry in the test on ATS95 was “inactive”. Moreover, the result in [3] was inactive. For the same compound, the activity, negative = inhibition is -8.68% in test [4] (setting [5]) and -3.36% in [4] (setting [6]).
Regarding `Brc1c(NC2=NCCN2)ccc2nccnc12`, the Potency result (in [1]; in test [2]; in the test on AA1029; with AS120; in the test with ATS95) was “inactive” each time. The outcome in test [3] was inactive. Further, the figures for the activity, negative = inhibition in test [4] (setting [5]) and in [4] (setting [6]) were 0% and 3.95%, respectively. Moreover, in the test with 7G8, the Potency was 11.2 µM (active).
In the case of `CN1CCN(CC(=O)N2c3ccccc3C(=O)Nc3cccnc32)CC1`, the Potency result (in test [2]; in the test on 3D7; in the test on 7G8; with AA1029; in the test with AS120; with ATS189) was “inactive” each time. Besides, the Potency entry with ATS95 is “inactive”. In addition, the outcome in test [3] was “inactive [at 4.52 µM]”. The results for the activity, negative = inhibition in [4] (setting [5]) and in [4] (setting [6]) were -7.56% and -8.28%, respectively.
On to `c1cc(CN2CCCCC2)cc(OCCCNc2nc3ccccc3s2)c1`, for which the Potency entry in [1] and in [2] was “inactive” throughout. Also, the outcome in [3] was inactive. Besides, the values for the Potency in the test on 7G8, in the test with AS120 and with ATS95 were 6.31 µM (active), 5.01 µM (active) and 7.94 µM (active), respectively.
Regarding `CC1=NS(=O)(=O)c2cc(Cl)ccc2N1`, the Potency entry (in [1]; in test [2]; with 3D7; with 7G8; in the test with AA1029; in the test with ATS189) was “inactive” throughout. The Potency result in the test on ATS95 is “inactive”. Moreover, the outcome in test [3] was inactive. Also, the activity, negative = inhibition in [4] (setting [5]) is -21.1%.
For the compound `CCCCNc1ccc(C(=O)OCCN(C)C)cc1`, the Potency entry (in [1]; in test [2]; with 3D7; with 7G8; with AA1029; with AS120) was “inactive” in each case. Moreover, in the test on ATS95, the Potency entry was “inactive”. Moreover, the outcome in [3] was inactive. Besides, the activity, negative = inhibition in test [4] (at 12.8 µM (top of the series), parasite line A) was 20%.
As for `CCCCCCCC/C=C\CCCCCCCC(=O)NCc1ccc(O)c(OC)c1`, the Potency entry in test [1] and in [2] was “inactive” in each case. The result in test [3] was inactive. Also, the values for the Potency (in test [4] (parasite line A); in the test with ATS189) were 7.08 µM (active) and 8.91 µM (active), respectively.
`CCOC(=O)C1=C(C)NC(C)=C(C(=O)OC)C1c1cccc(Cl)c1Cl` (stereo unspecified): the Potency entry (in test [1]; in [2]; in the test with 3D7; with AA1029; in the test with AS120; in the test on ATS189) was “inactive” each time. Besides, in the test on ATS95, the Potency entry was “inactive”. Moreover, in test [3], the result was inactive. For the same compound, the activity, negative = inhibition is -7.27% in test [4] (setting [5]) and -5.02% in test [4] (setting [6]).
As to `CCN(CC)CC(=O)Nc1c(C)cccc1C`, the Potency result (in test [1]; in test [2]; in the test on 3D7; in the test with AA1029; with AS120; in the test on ATS189) was “inactive” throughout. Also, the Potency result with ATS95 was “inactive”. Also, the result in test [3] was inactive. Further, the figures for the activity, negative = inhibition in test [4] (setting [5]) and in test [4] (setting [6]) were 7.16% and 15.8%, respectively.
With `C[n+]1cc2c3c(ccc2c2ccc4cc5c(cc4c21)OCO5)OCO3`, the Potency entry (in test [1]; in [2]; in the test on AA1029; with AS120; in the test with ATS95) was “inactive” throughout. For the same compound, the outcome in test [3] was inactive. The activity, negative = inhibition in test [4] (setting [5]) is -18.2%; in [4] (setting [6]) it was -15.2%.
`O=C(CCCN1CCC(O)(c2cccc(C(F)(F)F)c2)CC1)c1ccc(F)cc1`: the Potency result in test [1] and in [2] was “inactive” throughout. Besides, in [3], the result was inactive. In addition, the Potency was 8.91 µM (active) in [4] (parasite line A); 8.91 µM (active) in test [4] (parasite line B); 3.98 µM (active) in the test with 7G8; 7.08 µM (active) in the test on AA1029; 7.94 µM (active) with AS120; 8.91 µM (active) in the test on ATS189. Besides, the Potency with ATS95 was 10 µM (active).
In the case of `CC(C)NNC(=O)c1ccncc1`, the Potency entry (in test [1]; in test [2]; in the test with 3D7; in the test on 7G8; with AS120; with ATS189) was “inactive” in each case. In test [3], the result was inactive. Also, the activity, negative = inhibition in [4] (setting [5]) was -11.8%. Moreover, in the test with AA1029, the Potency is 7.94 µM (active).
On to `CCCCOCCOCCOCc1cc2c(cc1CCC)OCO2`, for which the Potency result (in test [2]; in the test on 3D7; in the test with 7G8; with AA1029; in the test with AS120; in the test on ATS189) was “inactive” each time. Further, in the test on ATS95, the Potency entry is “inactive”. In addition, in test [3], the result was inactive. Also, the values for the activity, negative = inhibition in test [4] (setting [5]) and in test [4] (setting [6]) were 4.14% and 5.71%, respectively.
For the compound `CCCC(C(=O)OCCN(CC)CC)(c1ccccc1)c1ccccc1`, the Potency result in test [1] and in [2] was “inactive” throughout. Besides, the outcome in test [3] was inactive. The Potency in the test with 3D7 is 10 µM (active); in the test with 7G8, 3.98 µM (active); in the test with AA1029, 11.2 µM (active).
